HT1080NT lethal = kills 2HG-producing HT-1080-NT fibrosarcoma cells | AID 686970 | HT-1080-NT fibrosarcoma viability, CellTiter-Glo ATP luminescence, 48 h | Potency, µM (doses to about 46.1 µM), for the others: at the top dose activity, negative = less viability, hits mostly cytotoxic | actives 1.6% (n = 360,000);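 note: NT is the 2HG producing partner of a matched IDH1 knockdown line; 0% = DMSO-treated cells and -100% = media-only wells without cells; nearly all actives have a fitted effect of over 55% in size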
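A 48-hour cytotoxicity screen used HT-1080-NT cells plated 2 hours before compound delivery. ATP-based CellTiter-Glo luminescence measured viability, normalized to DMSO and no-cell controls.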
DT40 TDP1 CPT = DT40-hTDP1 cell growth loss with CPT. actives 12% (n = 420,000). chicken DT40 Tdp1-/-;hTDP1 cells + 20 nM CPT, ATP luminescence, 48 h. Potency, µM (highest dose often 46.2 µM), without a hit: at the top dose activity change, negative = growth inhibition, actives largely listed as inhibitors; note: nearly all actives have a fitted effect of over 55% in size
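Cell growth measured by CellTiter-Glo luminescence after a minimum 48 h, 37 C compound exposure with 20 nM CPT in Tdp1-knockout DT40 cells stably expressing hTDP1, seeded 400/well; qHTS titration format.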
DT40 TDP1 no CPT = qHTS for Inhibitors of human tyrosyl-DNA phosphodiesterase 1 (TDP1): qHTS in cells in absence of CPT; DT40 Tdp1-/- hTDP1 cells, no CPT, ATP luminescence, 48 h; Potency, µM (doses to about 46.2 µM), inactives show at the top dose activity change, negative = growth inhibition, actives largely listed as inhibitors; actives 15% (n = 420,000); AID 686978, 2013; note: nearly all actives have a fitted effect of over 55% in size
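Stably hTDP1-transfected Tdp1-null chicken DT40 cells were treated with library compounds minus camptothecin and grown for at least 48 hr at 37 °C, after which cellular ATP was quantified by luminescence.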
KB-V1 cytotox = KB-V1 MDR subline cytotoxicity; Potency, µM (doses to about 46.1 µM), most hits filed as cytotoxic; actives 3.4% (n = 400,000); KB-V1 MDR cells viability, CellTiter-Glo, 72 h; note: nearly all actives have a fitted effect of over 60% in size
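Cytotoxicity via CellTiter-Glo luminescence after 72 h compound exposure at 37 degrees C. Cells: drug-selected KB-V1 line, DMEM phenol-red free plus 10% FBS. Compounds tested at multiple concentrations; normalized data fitted to concentration-effect curves.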
KB-3-1 cytotox = kills parental KB-3-1 adenocarcinoma cells; KB-3-1 viability, CellTiter-Glo ATP luminescence, 72 h; Potency, µM (doses to about 46.1 µM), usual class: cytotoxic; actives 1.4% (n = 400,000); AID 1347075; note: nearly all actives have a fitted effect of over 60% in size
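Luminescent ATP read-out (CellTiter-Glo) measures survival of drug-naive KB-3-1 cells after 72 h compound exposure at 37 °C. Titration series was screened from lowest to highest concentration, with DMSO vehicle plates as background controls.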
HT1080 IDH1KD tx = HT-1080 IDH1 knockdown cell toxicity (counter line); Potency, µM (titrated, usually from 46.1 µM), inactives show at the top dose activity, negative = toxicity, most hits filed as cytotoxic; actives 2% (n = 360,000); HT-1080 IDH1 knockdown viability, ATP luminescence, 48 h;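 note: 0% = DMSO wells and -100% = cell-free medium wells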
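Luminescent ATP read-out (CellTiter-Glo, 10 min at room temperature) after 48 h compound exposure at 37 °C gave viability of IDH1-knockdown HT-1080 cells. Activity was normalised to DMSO and cell-free wells, then fitted as concentration-response curves.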
Active calls of the source: *; i = inactive; ? = inconclusive; / = no result shown; [ ] = remark or other dose. Compounds with a hit are over-represented: about 19% of the library has one in this group of screens. Calls come from the whole dose curve; as a rule, active = well fitted curve in the direction sought with a large enough effect; inconclusive = small, poorly fitted or top-dose-only effect, or another doubt; inactive = no such curve, though single readings can be large; an effect the other way counts as inactive or inconclusive. Unless noted, % is set by controls: 0 for no effect and ±100 for the full control effect; potency is the fitted concentration of half-maximal effect.

SMILES	HT1080NT lethal	DT40 TDP1 CPT	DT40 TDP1 no CPT	KB-V1 cytotox	KB-3-1 cytotox	HT1080 IDH1KD tx
COc1ccc(Nc2nc(-c3cccc(OC)c3O)nc3ccccc23)cc1	-16%	?	16µM*	i	i	?
COc1ccc(NC(=O)CN(C)S(=O)(=O)c2ccc(C(=O)N3CCOCC3)s2)cc1	/	?	-22%	i	i	/
O=C(NCc1cccc(C(F)(F)F)c1)C1CC(c2ccccc2F)=NO1 (configuration not stated)	?	?	29µM*	i	i	?
Nc1c(N(CCO)C(=O)COc2ccc(Cl)cc2)c(=O)[nH]c(=O)n1Cc1ccccc1	1%	-7%	11%	i	i	6%
O=S(=O)(c1ccc(Oc2ccc(F)c(Cl)c2)nc1)N1CCOCC1	0%	-9%	-20%	23µM*	i	-4%
COc1ccc(NC(=O)NCc2ccccn2)cc1	8%	1%	-7%	i	i	-1%
O=C(Nc1ccc(F)c(F)c1)c1ccc(-n2cncn2)c([N+](=O)[O-])c1	-5%	8.2µM*	?	i	i	-6%
Nc1c(C(=O)Nc2ccccc2)sc2nc3c(c(-c4ccco4)c12)CCCC3	-25%	?	?	i	i	?
Cc1cccc(-n2c(Cc3cc(=O)[nH]c(=O)[nH]3)nnc2SCC(=O)N2CCCCC2)c1	1%	-2%	-1%	i	i	-3%
Cc1ccc(C)c(NC(=S)N/N=C2\CCc3ccccc32)c1	-8%	?	21µM*	i	?	?
CCOC(=O)N1CCc2c(sc3c2c(=O)n(-c2ccc(CC)cc2)c(=O)n3CC(=O)c2ccccc2)C1	/	?	-15%	/	/	/
O=C(COc1ccc(-n2ccnc2)cc1)Nc1cccc(Cl)c1	0%	?	?	5.8µM*	?	-21%
COCc1cc(N2CCN(c3ccccc3F)CC2)nc(-c2ccccc2)n1	3%	?	12µM*	i	i	-8%
CCOC(=O)/C(C#N)=C/c1cc2ccccc2nc1Cl	-8%	2.8µM*	4µM*	i	i	?
COCC1CCCN(Cc2nc(C(c3ccccc3)c3ccccc3)no2)C1 (configuration not stated)	-2%	?	18µM*	i	i	-3%
COc1cc(OC)cc(C(=O)N/N=C\c2ccoc2)c1	3.7µM*	-9%	9%	i	i	5.8µM*
CC(=O)Nc1ccc(CN(C)c2c(C)nc3ccc(C(=O)N(C)Cc4ccco4)cn23)cc1	4%	16µM*	?	i	i	-1%
CCc1ccccc1NNC(=O)c1sccc1Cl	6%	?	?	/	/	-14%
O=C(NCc1ccccc1)c1ccc(Oc2ccc(C(=O)NCc3ccccc3)cc2)cc1	-19%	?	16µM*	i	i	?
COc1cc([N+](=O)[O-])cc(/C=N/NC(=O)c2cc(C)nc3ccccc23)c1O	?	?	?	i	?	13µM*
O=C(NCc1ccncc1)c1cc(-c2ccc(Cl)cc2)oc1C(F)(F)F	-12%	?	18µM*	?	i	-23%
N#C/C(=C\c1ccc(Cl)cc1)c1nc2ncccc2[nH]1	?	?	?	18µM*	i	-10%[9.24 µM]
O=C(O)c1ccc(N/N=C/c2ccc3nccnc3c2)cc1	?	12µM*	12µM*	i	?	?
CCCCOc1ccc(C(=O)NCc2nnnn2-c2ccc(C)c(C)c2)cc1	/	16µM*	?	/	/	/
COCCNC(=S)N1CCN(c2nc(-c3ccccc3)cs2)CC1	?	?	18µM*	i	i	-6%
SMILES	HT1080NT lethal	DT40 TDP1 CPT	DT40 TDP1 no CPT	KB-V1 cytotox	KB-3-1 cytotox	HT1080 IDH1KD tx
O=C(O)c1cc2[nH]c3c(c2cc1Cl)CCCC3	-3%	10%	7%	i	i	-1%
CC(=O)Nc1cccc(OCCCNC(=O)c2cccc3ccccc23)c1	-6%	-12%	?	i	i	0%
COc1cccc(NC(=O)CC2Nc3cc(C)c(C)cc3NC2=O)c1 (configuration not stated)	/	?	?	i	i	/
CS(=O)(=O)c1ncc(N(Cc2ccco2)Cc2cccs2)c(C(=O)Nc2ccccc2F)n1	/	?	21µM*	i	i	/
O=C(Nc1ccccc1-c1nc2ccccc2s1)c1ccc(F)cc1	/	-1%	-11%	?	i	/
COc1cc(OC)cc(C(=O)Nc2cccc3cccnc23)c1	-2%	?	?	?	i	-5%
Cc1ccc2cc(CN(Cc3ccco3)C(=O)c3cccs3)c(=O)[nH]c2c1	4.6µM*	2.9µM*	3.7µM*	5.2µM*	?	5.8µM*
O=[N+]([O-])c1cccc2nc(-c3ccccc3)c(-c3ccccc3)nc12	-11%	?	?	i	i	-9%
O=C1NC(=O)C2(N1)C(=O)c1cccc3cccc2c13 (configuration not stated)	0%	-1%	?	i	i	3%
CCN(CC)c1ccc(NS(=O)(=O)c2cc3[nH]c(=O)c(=O)[nH]c3cc2C)c(C)c1	/	?	?	?	i	/
O=C(C[C@@H]1C/C=C\CC[C@H](Cc2ccc(F)cc2)C(=O)OC[C@@H]2CCCN2C1=O)NCCO	28%	?	?	i	i	-1%

Assay outcomes (PubChem)
